Measured values: the supplement of paper PMC11383364
± gives the standard deviation of the averaged measurements.

system: SUM149; experiment: percent difference in area under dose-response curve of relative cell number, RPMI vs HPLM; higher = drug relatively more effective in HPLM than RPMI (negative = less effective in HPLM); details: treatment time: 72 h; dose range: 10-point, 1 nM to 20 µM; media compared: RPMI vs HPLM
Protocol: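 SUM149 triple-negative breast cancer cells, 500 cells/well in 384-well plates, were grown in RPMI or human plasma-like medium (HPLM) with 5% dialyzed FBS. They were pin-transferred with an anticancer plus metabolic-inhibitor library in 10-point dose series (20 µM to 1 nM). After 72 h, cells were fixed, stained with bisbenzimide and counted by Acumen plate cytometry. The AUC of relative survival vs dose was computed per medium, and the percent difference in AUC between RPMI and HPLM is reported.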

Structure (SMILES)	percent difference in area under dose-response curve [%]
O=C1CSC(c2ccccc2Cl)c2cc(Cl)ccc2N1 (centres undefined)	4.73
Cc1cc2c(C(C)C)c(O)c(O)c(C=O)c2c(O)c1-c1c(C)cc2c(C(C)C)c(O)c(O)c(C=O)c2c1O [Gossypol]	-5.85 ± 4.1
CCCCCC[C@H]1C(=O)O[C@H](C)[C@H](NC(=O)c2cccc(NC=O)c2O)C(=O)O[C@@H](C)[C@@H]1OC(=O)CC(C)C [Antimycin_A]	-6.05
CC1=CC(=O)c2c(O)cccc2C1=O [Plumbagin]	-4.04
[N-]=[N+]=CC(=O)OC[C@H](N)C(=O)O [Azaserine]	-16.2
CC(=O)c1c(O)c(C)c(O)c(Cc2c(O)c3c(c(C(=O)/C=C/c4ccccc4)c2O)OC(C)(C)C=C3)c1O [Rottlerin]	-6.49
C/C(=C\c1csc(C)n1)[C@@H]1C[C@@H]2O[C@@H]2CCC[C@H](C)[C@H](O)[C@@H](C)C(=O)C(C)(C)[C@@H](O)CC(=O)O1 [Epothilone_A]	-32.6
CC(C)[C@]12O[C@H]1[C@@H]1O[C@]13[C@]1(O[C@H]1C[C@H]1C4=C(CC[C@@]13C)C(=O)OC4)[C@@H]2O [Triptolide]	-67
Oc1cc(Cl)ccc1Oc1ccc(Cl)cc1Cl [Triclosan]	2.04
Cn1c(CCCC(=O)O)nc2cc(N(CCCl)CCCl)ccc21 [Bendamustine_HCL]	-4.52
O=C(O)CCCc1ccc(N(CCCl)CCCl)cc1 [Chloroambucil]	-5.32
CC(=O)N[C@H]1[C@@H](O[C@@H]2O[C@H](CC(O)[C@H]3O[C@@H](n4ccc(=O)[nH]c4=O)[C@H](O)[C@@H]3O)[C@H](O)[C@H](O)[C@H]2NC(=O)/C=C/CC(C)C)O[C@H](CO)[C@@H](N)[C@@H]1O (some centres undefined) [Tunicamycin]	-6.39
C[S+]([O-])CCCCN=C=S (centres undefined) [Sulforaphane]	-4.37
C/C=C(/C)C(=O)O[C@H]1C(C)=C2[C@H]([C@@H]1OC(=O)CCCCCCC)[C@@](C)(OC(C)=O)C[C@H](OC(=O)CCC)[C@@]1(O)[C@H]2OC(=O)[C@@]1(C)O [Thapsigargin]	-31.9
N#Cc1cn([C@@H]2O[C@H](CO)[C@@H](O)[C@H]2O)c2ncnc(N)c12 [Toyocamycin]	-27.1
C=C(C)[C@H]1Cc2c(ccc3c2O[C@@H]2COc4cc(OC)c(OC)cc4[C@@H]2C3=O)O1 [Rotenone]	-23
CCOc1ccccc1-n1c(C(C)N2CCN(C(=O)COc3ccc(Cl)cc3)CC2)nc2ccccc2c1=O (centres undefined) [Erastin]	-2.91
C/C(=C\c1csc(C)n1)[C@@H]1C[C@@H]2O[C@]2(C)CCC[C@H](C)[C@H](O)[C@@H](C)C(=O)C(C)(C)[C@@H](O)CC(=O)O1 [Epothilone_B]	-49.1
O=S(=O)(CC1CS1)c1ccc(Oc2ccccc2)cc1 (centres undefined)	4.58
CC[C@@H]1/C=C/C=C/C[C@H](C)[C@H](O)[C@](C)(O)C(=O)[C@H](C)[C@@H](O)[C@H](C)C(=O)[C@H](C)[C@@H](O)[C@H](C)/C=C/C(=O)O[C@H]2[C@@H](C)[C@@H](CC1)O[C@@]1(CC[C@@H](C)[C@@H](C[C@H](C)O)O1)[C@@H]2C [Oligomycin_A]	-41
NC(=O)c1ccc(N)nc1 [6_Aminonicotinamide]	-3.77
Cc1sc2c(c1C)C(c1ccc(Cl)cc1)=N[C@@H](CC(N)=O)c1nnc(C)n1-2	-25.8
c1ccc2c(c1)[I+]c1ccccc1-2 [Diphenyleneiodonium_chloride]	-42
S=C=NCCc1ccccc1	-5.8
